Among all 48,000 compounds or so, about 13,000 (27%) showed an effect of 50% or more. The list shows a part of the results.
Each compound was assayed on Wolbachia pipientis (assay: Anti-Wolbachia Cell-Based Screen). Settings: 5 µM.
Assay type: functional
Set-up: scale not given: in the data most compounds retested in dose-response had high values
`COC[C@@]12CCO[C@@H]1CCN(C(=O)C1CCOCC1)C2` was tested, and the “Percent Effect” value was 4.117%.
For `Cc1cc(C)nc(N(C)CCn2ccnc2C)n1`, the “Percent Effect” value was 70.85%.
With `Cc1cc(C(=O)N[C@H]2CC[C@@]3(CCC(=O)N3CC3CC3)CC2)no1` the “Percent Effect” value was -41.45%.
With `CCN(CCc1nc2cc(C)ccc2[nH]1)C(=O)[C@@H](N)Cc1c[nH]cn1` the “Percent Effect” value was -4.555%.
For `CC(C)(C)S(=O)(=O)CCNC(=O)c1cnc(-c2ccccc2)nc1`, the “Percent Effect” value was -10.41%.
With `Cc1cc(CN2CCOC(CN(C)c3cccnn3)C2)no1` (configuration not stated) the “Percent Effect” value was -1.412%.
For `Cn1ccc(CN2CCN(CC3CC3)CC2)cc1=O`, the “Percent Effect” value was 107.4%.
`Cc1ccc(C(O)CN2CCN(Cc3nccn3C)CC2)cc1C` (configuration not stated) was tested, and the “Percent Effect” value was 121.6%.
For `CN(Cc1ccsc1)C(=O)C1CCC(=O)N(Cc2ccccn2)C1` (configuration not stated), the “Percent Effect” value was 0.2635%.
For `O=C(O)c1ccc(F)c(S(=O)(=O)Nc2ccc(-n3cccn3)c(Cl)c2)c1`, the “Percent Effect” value was -11.53%.
With `CC(=O)NCCCNCc1ccc(Cl)c2cccnc12` the “Percent Effect” value was -6.459%.
With `CC1CCCN(S(=O)(=O)NCCN/C(O)=C2/N=CC=CC2=O)C1` (configuration not stated) the “Percent Effect” value was -6.366%.
`Cc1cc(C[C@@H]2COC[C@H]2NCc2ccccc2C(F)(F)F)on1.O=C(O)CC(O)(CC(=O)O)C(=O)O` was tested, and the “Percent Effect” value was -4.697%.
With `CS(=O)(=O)N1C[C@@H]2COC[C@@H](CC(=O)N3CCCO3)[C@@H]2C1` the “Percent Effect” value was -9.708%.
With `CCc1noc(CC)c1CNC(=O)Nc1cccc(C(=O)N(C)C)c1` the “Percent Effect” value was 14.38%.
With `CCc1ccccc1C(=O)N1C[C@@H](CN2CCOCC2)[C@@H](CO)C1` the “Percent Effect” value was -4.214%.
In the case of `Cn1ccc(C(=O)N2CCC(Cc3cccc4ncccc34)C2)n1` (configuration not stated), the “Percent Effect” value was 142.2%.
`COCCNC(=O)Cn1c(-c2ccco2)cc2cccnc21` was tested, and the “Percent Effect” value was 97.97%.
In the case of `CN(Cc1ccc([S+](C)[O-])cc1)c1ccc(C(F)(F)F)cn1` (configuration not stated), the “Percent Effect” value was -27.71%.
With `Cc1ccccc1-c1noc(CN2CCC(N3CCNC3=O)CC2)n1` the “Percent Effect” value was 89.22%.
For `CC(C)c1nc2n(n1)CC(NCc1cc3ccccc3o1)CC2` (configuration not stated), the “Percent Effect” value was -25.06%.
For `Cc1[nH]c(-c2ccccc2)nc1C(=O)N1CCc2[nH]cnc2C1C(=O)O` (configuration not stated), the “Percent Effect” value was -27.35%.
For `CC(=O)NCCNC(=O)N(C)Cc1ccc2c(c1)OCCO2`, the “Percent Effect” value was 1.28%.
For `Cc1ccc(CC2COCCN(S(C)(=O)=O)C2)nc1` (configuration not stated), the “Percent Effect” value was 84.13%.
With `CC(Cn1ccnc1)NC(=O)C1(c2ccc3c(c2)OCCO3)CCCC1` (configuration not stated) the “Percent Effect” value was 6.008%.
`COc1ccc(C(=O)N2CCN(C(=O)c3csc(C(C)C)n3)CC2)cc1` was tested, and the “Percent Effect” value was -4.051%.
`CC(=O)N1N=C(c2ccccc2)OC1C(=O)NCCc1cccc(F)c1` (configuration not stated) was tested, and the “Percent Effect” value was 137.5%.
With `Cc1nnsc1C(=O)NCc1cccnc1N(C)Cc1ccccc1` the “Percent Effect” value was -7.662%.
`O=C(NCCn1cnnc1C1CC1)c1c(O)cc(F)cc1F` was tested, and the “Percent Effect” value was 120%.
In the case of `CN(C)CCN1C(=O)CCCC12CCCN(C(=O)c1cc[nH]n1)C2.O=C(O)C(F)(F)F` (configuration not stated), the “Percent Effect” value was 101.5%.
In the case of `CO[C@@H]1CCC[C@@H](N(C)C(=O)c2cn3cc(C)ccc3n2)[C@H]1O`, the “Percent Effect” value was 110.8%.
With `Cn1nnc2c1C(COCC1CC1)CN(C(=O)Cc1ccsc1)C2` (configuration not stated) the “Percent Effect” value was 2.514%.
In the case of `Cn1cc(C2CCCN2Cc2csc(-c3ccsc3)n2)cn1` (configuration not stated), the “Percent Effect” value was 2.773%.
In the case of `CCCn1nnc2c(sc3nc(N4CCOCC4)c4c(c32)CCC4)c1=O`, the “Percent Effect” value was 106.2%.
For `Cn1ncc(C2CC(=O)NCc3nc4sccn4c32)c1C1CC1` (configuration not stated), the “Percent Effect” value was -19.57%.
For `CCCS(=O)(=O)N1C[C@@H](c2nc(C)no2)C[C@H]2OCC[C@H]21`, the “Percent Effect” value was 120.5%.
For `Cc1cc(Cc2ccccc2)cc(C2CCCNC2)n1` (configuration not stated), the “Percent Effect” value was 107.8%.
In the case of `O=C(Nc1cnc2n1CCCC2)c1cccc(OCC(F)(F)F)c1`, the “Percent Effect” value was -7.584%.
`O=C(c1ccc2[nH]ccc2c1)N1Cc2nc(CN3CCCC3)oc2C1` was tested, and the “Percent Effect” value was -7.855%.
With `OCC1(O)CCCN(Cc2nnc(-c3ccccc3)o2)CC1` (configuration not stated) the “Percent Effect” value was 97.17%.
With `Cc1nnc(CNC(=O)CC2CCc3ccccc32)o1` (configuration not stated) the “Percent Effect” value was 1.636%.
`CNC(=O)NC(=O)CN1CCC(c2cccc(F)c2)C1` (configuration not stated) was tested, and the “Percent Effect” value was -6.233%.
In the case of `CCC(CNC(=O)Nc1cnn(CC)c1)N1CCCC1` (configuration not stated), the “Percent Effect” value was -8.538%.
With `CS(=O)(=O)N1CCCCCC1C1CCN(c2ncccc2C#N)CC1` (configuration not stated) the “Percent Effect” value was -0.7273%.
For `CCc1cc(NC(CCO)c2ccc(OC)cc2)n2nccc2n1` (configuration not stated), the “Percent Effect” value was 6.902%.
`N#Cc1ccc(CN(CC(N)=O)C2CCCC2)cc1` was tested, and the “Percent Effect” value was -1.161%.
With `O=C1CN(S(=O)(=O)c2ccc(F)cc2)CC(O)CN1CC1CC1` (configuration not stated) the “Percent Effect” value was 106.3%.
`CN(C)[C@@H]1CO[C@H](CNC(=O)Nc2ccccc2)[C@H]1O` was tested, and the “Percent Effect” value was -15.17%.
For `CCN(C)S(=O)(=O)N1C[C@@H]2CC[C@H](C1)N(Cc1cscn1)C2=O`, the “Percent Effect” value was -57.82%.
With `O=C(NCCC1=CCCCC1)C1CCN(c2ccc3nncn3n2)CC1` the “Percent Effect” value was 0.9872%.
With `CNC(=O)[C@@]12CCC3(CCN(C(=O)C(C)C)CC3)[C@@H]1CN(S(C)(=O)=O)C2` the “Percent Effect” value was 104.1%.
For `CCS(=O)(=O)N1C[C@H]2CC[C@@]3(N=C(C)N(CC(C)C)C3=O)[C@H]2C1`, the “Percent Effect” value was 17.11%.
